Assay outcomes deposited in PubChem BioAssay by National Center for Advancing Translational Sciences (NCATS).
VDR inhibitor: blocks the human vitamin D receptor; P11473; VDR-SRC2-3 peptide fluorescence polarization, 2 h; Potency, µM, without a hit: max response, negative = inhibition, most hits filed as inhibitors; 400,000 compounds, 0.93% hits; AID 504847; also: potency is read from the fitted curve at half-maximal effect; % is scaled to controls: 0 for no effect and ±100 for the full control effect
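Fluorescence polarization assay measuring small-molecule disruption of VDR binding to the coregulator peptide SRC2-3. Compounds were pin-transferred (23 nl) into the reagent mix and incubated 2 h at room temperature before reading.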
PLK1 PBD inh: PLK1 (human) polo-box domain binding inhibition; P53350; Plk1 PBD binding of FITC phosphopeptide, fluorescence polarization; Potency, µM, for inactives: max response, negative = inhibition, hits mostly inhibitors; 360,000 compounds, 2.8% hits; also: potency is read from the fitted curve at half-maximal effect; series mostly up to about 57 µM; % is scaled to controls: 0 for no effect and ±100 for the full control effect; nearly all actives have a fitted effect of over 65% in size
Rango release inh: inhibition of RanGTP-driven Rango-importin beta dissociation; O95149+P62826; Biochemical FRET Rango-importin beta, RanGTP-induced dissociation; Potency, µM (top dose mostly 46.1 µM), inactives show at the top dose activity change, negative = inhibition; 340,000 compounds, 0.071% hits; AID 540253; calls by dose curve; also: potency is read from the fitted curve at half-maximal effect; % of control where 0% means no effect; nearly all actives have a fitted effect of over 45% in size
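FRET read at 45 min, room temperature: inhibitors block the CFP/YFP signal rise when RanGTP (0.6 uM Ran, 2 mM GTP, 0.2 uM RCC1) frees Rango (0.1 uM) from importin beta (0.25 uM). Pre-read after 5 min compound exposure flags interference.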
Rango complex inh: inhibitors of Rango-importin beta complex formation. Potency, µM (series often up to 92.2 µM), for the others: at the highest dose inhibition of complex formation. AID 540263. Rango CFP/YFP FRET sensor + importin beta, 45 min. 340,000 compounds, 0.031% hits. Q14974; calls by dose curve;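 also: potency is read from the fitted curve at half-maximal effect; 0% = DMSO wells and 100% = buffer wells lacking importin beta; nearly all actives have a fitted effect of over 15% in size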
Target sequence (Q14974 whole entry, looked up): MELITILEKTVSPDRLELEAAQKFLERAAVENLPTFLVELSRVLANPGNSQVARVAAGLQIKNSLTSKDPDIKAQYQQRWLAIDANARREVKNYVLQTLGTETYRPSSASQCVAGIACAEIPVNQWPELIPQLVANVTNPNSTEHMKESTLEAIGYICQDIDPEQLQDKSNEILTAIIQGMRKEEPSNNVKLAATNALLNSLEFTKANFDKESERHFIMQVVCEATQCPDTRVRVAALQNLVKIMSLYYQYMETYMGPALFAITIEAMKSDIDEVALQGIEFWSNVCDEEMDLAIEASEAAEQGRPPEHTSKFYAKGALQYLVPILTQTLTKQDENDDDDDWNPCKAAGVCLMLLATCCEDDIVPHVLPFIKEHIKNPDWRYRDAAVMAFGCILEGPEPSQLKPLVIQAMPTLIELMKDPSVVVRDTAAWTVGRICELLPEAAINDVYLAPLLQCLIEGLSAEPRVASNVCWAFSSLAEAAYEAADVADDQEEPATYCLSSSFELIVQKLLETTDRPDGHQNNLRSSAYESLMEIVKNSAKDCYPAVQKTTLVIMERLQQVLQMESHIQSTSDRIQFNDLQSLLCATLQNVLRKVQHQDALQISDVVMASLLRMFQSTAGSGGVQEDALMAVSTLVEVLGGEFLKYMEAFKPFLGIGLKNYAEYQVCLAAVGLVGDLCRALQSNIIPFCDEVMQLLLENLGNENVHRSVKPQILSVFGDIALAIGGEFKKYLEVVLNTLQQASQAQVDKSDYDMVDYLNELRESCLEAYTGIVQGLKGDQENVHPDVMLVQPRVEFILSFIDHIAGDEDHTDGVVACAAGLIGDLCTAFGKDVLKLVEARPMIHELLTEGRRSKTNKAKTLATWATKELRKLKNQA
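FRET biosensor (snurportin 1 IBB flanked by EYFP and cerulean), 50 nM, with compound 5 min, then 0.125 microM importin beta in PBS, 1 mM DTT, 0.02% Tween-20, 0.1% BSA. CFP/YFP ratio read after 45 min at room temperature; pre-read flags interference.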
PI5P4K alpha inh: inhibitors of human PI5P4K alpha; 330,000 compounds, 1.2% hits; P48426; max response, %; PI5P4Kalpha enzyme, ADP-Glo luminescence, 60 min; active compounds read low; AID 652105; active = max response of -50% or lower; inconclusive = between -30% and -50%; inactive = -30% or higher; also: value at the top dose of about 77 µM; % is scaled to controls: 0 for no effect and ±100 for the full control effect
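ADP-Glo luminescence end-point read after a 60 min room-temperature kinase reaction of PI5P4Kalpha plus substrate, initiated with ATP at 5 microM final. Buffer: 0.038 M HEPES pH 7.4, EGTA, 0.1% CHAPS, 5% DMSO.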
GCN5L2 inh: GCN5L2 (KAT2A) acetyltransferase inhibition. Q92830. GCN5L2 HAT assay, ThioGlo1 CoA-SH fluorescence. Potency, µM (highest dose often 58.9 µM), without a hit: at the highest dose activity change, negative = inhibition, most hits filed as inhibitors. 390,000 compounds, 0.21% hits. AID 504327; also: potency is read from the fitted curve at half-maximal effect; % is scaled to controls: 0 for no effect and ±100 for the full control effect
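Titration-based screen in which CoA formation is detected via maleimide probe ThioGlo1 (50uM) turning fluorescent on thiol reaction; substrates H3(1-25) 75uM and acetyl-CoA 70uM, GCN5L2 20nM, 20 min incubation at room temperature.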
* marks the source's active call; other numbers are inactive results; ? = inconclusive; . = no result shown. A selection: hits, their analogues and other compounds. The true share with any hit is near 3.6%. Unless noted, calls follow the shape of the dose curve; as a rule, active = well fitted curve in the direction sought with a large enough effect; inconclusive = small, poorly fitted or top-dose-only effect, or another doubt; inactive = no such curve, though single readings can be large; an effect the other way counts as inactive or inconclusive.

SMILES	VDR inhibitor	PLK1 PBD inh	Rango release inh	Rango complex inh	PI5P4K alpha inh	GCN5L2 inh
CCCS(=O)(=O)Nc1cc(-c2cn3cccc(C)c3n2)ccc1C	8%	.	.	.	.	-8%
O=[N+]([O-])c1cc(Br)c(Nc2ccccc2)c([N+](=O)[O-])c1	?	30µM*	2%	0%	3	?
Cc1ccc(NC(=O)c2cc(N3C(=O)C=CC3=O)ccc2Cl)cc1C	35µM*	5.3µM*	-3%	-1%	-76*	-12%
Cn1cc(S(=O)(=O)N2CCc3ccccc32)cc1C(=O)NC1CCCCC1	-16%	-5%	-5%	2%	1	-4%
CCN1CCN(CCC(=O)Nc2ccc(Br)cc2)CC1	31%	-15%	5%	1%	4	16%
C=CCOc1ccc(Br)cc1/C=C1/SC(=Nc2ccc(C(=O)O)cc2)NC1=O	-15%	21µM*	-12%	?	-72*	-12%
O=C(/C=C/c1ccc2c(c1)OCCO2)c1ccccc1	50µM*	-15%	-9%	-4%	1	-11%
N#Cc1c(-c2ccc(F)cc2)cc(-c2ccccc2)nc1SCC(=O)NCC(=O)O	?	19µM*	-8%	-5%	-20	?
COc1ccc2c(c1)cc1c(=O)n(CC(=O)NCc3ccco3)nc(C)n12	3%	.	.	.	.	1%
Cc1c(NC(=O)Cc2ccc(Cl)cc2)cccc1-c1nc2cccnc2s1	17%	.	.	.	.	-9%
Cc1ccc(S(=O)(=O)CCC(=O)Nc2ccc3nc(C)sc3c2)cc1	0%	-13%	-1%	5%	-9	0%
Cc1n[nH]c(=S)n1/N=C/c1ccc(OCc2ccc(Cl)cc2)cc1	-3%	-11%	-5%	-8%	-55*	-28%
CCc1cccc(NC(=O)CCc2c(C)nc3c(-c4ccccc4)c(C)nn3c2C)c1	0%	.	.	.	.	-14%
COc1ccc(OC)c(NC(=O)CCc2nc(-c3ccc(C)cc3)no2)c1	-20%	.	.	.	.	-5%
COc1cccc(Cn2ncc3c4sc(B(O)O)cc4n(C)c3c2=O)c1	.	.	.	.	.	6%
O=C(C1CC1)N(Cc1nc2ccccc2c(=O)[nH]1)Cc1cccs1	?	15µM*	-6%	4%	?	-14%
Cn1c(=S)[nH]c2[nH]c(=O)cnc2c1=O	12%	2%	1%	3%	-52*	-7%
CCOC(=O)c1ccc(N2C(=O)c3n[nH]c(-c4ccco4)c3C2c2cccc(O)c2)cc1 (stereo unspecified)	-14%	.	.	.	.	-13%
CC(C)OCCCNC(=S)Nc1ccc(S(N)(=O)=O)cc1	?	6µM*	-5%	2%	-23	-5%
O=C(c1cncc(Br)c1)N1CCN(S(=O)(=O)c2ccccc2C(F)(F)F)CC1	?	21µM*	3%	-2%	5	-5%
COc1ccc(-c2nc(-c3ccccc3)oc2Nc2ccccc2C)cc1	-1%	.	.	.	.	.
COc1ccc(-c2c(C)c3ccc(O)c(CN4CCC(C)CC4)c3oc2=O)cc1OC	14%	.	.	.	.	?
CCCCC1=CC2=CC(=O)C(C)(OC(=O)CC)C(=O)C2=CO1 (stereo unspecified)	-12%	?	?	?	-65*	.
Cn1c(=O)c(NC2CCCCC2)c2c3c(cccc31)C(=O)c1ccccc1-2	0%	?	?	?	13	-5%
CC(=O)NCc1ccc(C(=O)CCl)cc1	-3%	4.2µM*	5%	1%	0	2%
CCOc1cc(/C=N\NC(=O)OC(C)(C)C)ccc1OC(=O)c1ccco1	-17%	21µM*	-12%	6%	-26	-12%
CC(C)(C)C(=O)N(Cc1nc2ccccc2c(=O)[nH]1)Cc1cccs1	5%	0%	0%	-1%	.	-7%
Cc1ccc(N=N/C(=C\O)C(=O)c2ccc(Cl)cc2)cc1	3%	24µM*	10%	5%	-5	-24%
O=C(CCN1CCCCC1)c1ccccc1	-10%	15µM*	21%	-3%	.	-4%
